# Results as given in PubChem BioAssay (NCI).
# This is part of a sample that, as a whole, favours compounds with a hit. Of some 79,000 tested, about 15% had one in any assay. Calls of active or inactive are those of the source. Cut-off read from the data, not from the text of the source: active = growth inhibition above about 70%; inactive = the rest. Where a SMILES comes first, the peptide text is derived from it. [ ]: non-standard residue; d: D form. The star is where a group is joined. ξ: configuration not given here. NMeF = CN[C@@H](Cc1ccccc1)C(=O)O; dThr(3ξ) = CC(O)[C@@H](N)C(=O)O; dNMeL = CN[C@H](CC(C)C)C(=O)O; NMeV = CN[C@H](C(=O)O)C(C)C; ξNMeN = CNC(CC(N)=O)C(=O)O; NMeA = CN[C@@H](C)C(=O)O; ξNMeV = CNC(C(=O)O)C(C)C; Boc = CC(C)(C)OC(=O)*; OBn = c1ccc(CO*)cc1; ξLac = CC(O)C(=O)O
# Assay: NCI Yeast Anticancer Drug Screen. Data for the cln2 rad14 strain (AID 165);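 note: 0% = growth equal to vehicle treated cultures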
# Conditions: S. cerevisiae cln2 rad14 strain, at 50.0 µM, stronger effect = higher value
# How it was run: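 Growth inhibition, relative to vehicle-treated controls, is the read-out. The test organism is a yeast strain with defined genetic alterations, cln2 rad14.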
row,Structure (SMILES),growth inhibition
1,CC(=O)OC(C)[C@@H](NC(=O)[C@@H](CC(C)C)N(C)C(=O)[C@@H]1CCCN1C(=O)C(C)O)C(=O)OCc1ccccc1 (stereo not given in full) (H-[ξLac]P[dNMeL][dThr(3ξ)](Ac)-OBn),8.2% (inactive)
2,Cc1cccc(OC(=O)Oc2cccc(C)c2)c1,-15.7% (inactive)
3,Cc1ccc(S(=O)(=O)NNC(=O)c2cccnc2)cc1,-27.8% (inactive)
4,C/C(=N\N=C\N(C)S(=O)(=O)c1ccc(C)cc1)c1ccccc1,-6.25% (inactive)
5,CC(O)C(C)C(N)C(=O)O (stereo not given),-0.85% (inactive)
6,CCOC(=O)C1CCCc2sc(N)c(C#N)c21 (stereo not given),-28.4% (inactive)
7,CC12CCC(CC1)C2(C)C,-4.8% (inactive)
8,CN(C)C(=S)SCC(=O)c1ccccc1,-20.2% (inactive)
9,CSc1cc(Cl)c(C)cc1S(=O)(=O)NC(=O)NNc1cccc(C(F)(F)F)n1,-5.4% (inactive)
10,O=C(OC1CCCC1OC(=O)c1ccccc1)c1ccccc1 (stereo not given),-5.3% (inactive)
11,CNC(=O)c1cccc([N+](=O)[O-])c1,-31.2% (inactive)
12,S=C1CNC(=S)CN1,8.75% (inactive)
13,[O-]/[N+](=C\c1cccc(O)c1)c1ccccc1,-21.2% (inactive)
14,CCCc1cc(=O)oc2c3c(c4c(c12)OC(C)(C)C=C4)O[C@H](C)[C@@H](C)C3O (stereo not given in full),-1.5% (inactive)
15,O=[N+]([O-])c1ccc(N/N=C2/CC(c3ccccc3)C(c3ccccc3)=C2Cl)c([N+](=O)[O-])c1 (stereo not given),24.4% (inactive)
16,COc1nc(NC2OC(COC(C)=O)C(OC(C)=O)C(OC(C)=O)C2OC(C)=O)c(-c2csc(N)n2)c(=O)n1C (stereo not given),4.35% (inactive)
17,O=c1[nH]cnc2nn(C3OC(CO)C(O)C3O)nc12 (stereo not given),11.2% (inactive)
18,Cn1c(=O)c2c(ncn2CCSCC2=NS(=O)(=O)c3cc(S(N)(=O)=O)c(C(F)(F)F)cc3N2)n(C)c1=O,-35.6% (inactive)
19,CC(C)CNC(=O)c1ccccc1,-3.2% (inactive)
20,CCOc1c(N=Nc2ccc([N+](=O)[O-])cc2)c(C)nn1C(N)=S,-27.4% (inactive)

row,Structure (SMILES),growth inhibition
1,Clc1ccc(-c2nnc(-c3ccc4ccccc4c3)o2)cc1Cl,11.8% (inactive)
2,O=C(O)C1C2CCC3C(C(=O)O)C3C21 (stereo not given),-40.2% (inactive)
3,c1ccc(C2CCN3c4ccc5ccccc5c4NCC23)cc1 (stereo not given),14.5% (inactive)
4,CCOC(=O)/C=C(/C)N(CC)CC,11.3% (inactive)
5,CCCCCCCCCCCCOC1C(COCCN2CCCCC2)OC2OC(C)(C)OC21 (stereo not given),90% (active)
6,CC1NC(=O)CC(c2ccccc2)N(N=O)C1c1ccccc1 (stereo not given),-7% (inactive)
7,CCCCCC(=O)NC1CCCCC1,-7.4% (inactive)
8,O=C(Cl)c1cccc2c([N+](=O)[O-])cccc12,-44% (inactive)
9,Nc1cccc(CCc2nc(N)nc(N)c2-c2ccc(Cl)cc2)c1,3.2% (inactive)
10,CCCCCC(=O)OCC(Br)CBr (stereo not given),-23.1% (inactive)
11,O=c1[nH]ncc2ccc([N+](=O)[O-])cc12,-1.25% (inactive)
12,CCC1(CC)C(=O)C(CC)(CC)C1=O,20.9% (inactive)
13,O=C(Nc1nnc(C(F)(F)F)s1)c1c(F)cccc1F,19.5% (inactive)
14,NC12CCC(CC1)C2,-6.25% (inactive)
15,N#Cc1c(N)[nH]c(=S)c(C#N)c1-c1ccccc1,33.5% (inactive)
16,CC(=O)c1cccc(NC(=O)OCC2CC3C=CC2C3)c1 (stereo not given),4% (inactive)
17,C=CCNC(=S)Nc1ccccc1,-5.1% (inactive)
18,Clc1ccc(-c2cc(-c3cc(-c4ccc(Cl)cc4Cl)n[nH]3)[nH]n2)c(Cl)c1,20.6% (inactive)
19,COC(=O)[C@H](C)N(C)C(=O)C(CC(N)=O)N(C)C(=O)[C@H](Cc1ccccc1)N(C)C(=O)[C@@H]1CCCN1C(=O)[C@H](C(C)C)N(C)C(=O)C(C(C)C)N(C)C(=O)[C@@H](NC(=O)OC(C)(C)C)C(C)C (stereo not given in full) (Boc-V[ξNMeV][NMeV]P[NMeF][ξNMeN][NMeA]-OMe),8.9% (inactive)
20,Cc1cc(C2(O)CCCc3ccccc32)[n+]([O-])cc1C (stereo not given),-4.8% (inactive)

# Assay: NCI Yeast Anticancer Drug Screen. Data for the bub3 strain (AID 167)
# Conditions: S. cerevisiae bub3 mutant strain, at 50.0 µM, stronger effect = higher value
# How it was run: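 Whole-cell yeast assay. The mutant strain was incubated with compounds, and growth inhibition was determined by comparison with vehicle-treated cells.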
row,Structure (SMILES),growth inhibition
1,CC(=O)OC(C)[C@@H](NC(=O)[C@@H](CC(C)C)N(C)C(=O)[C@@H]1CCCN1C(=O)C(C)O)C(=O)OCc1ccccc1 (stereo not given in full) (H-[ξLac]P[dNMeL][dThr(3ξ)](Ac)-OBn),-30.4% (inactive)
2,Cc1cccc(OC(=O)Oc2cccc(C)c2)c1,20.6% (inactive)
3,Cc1ccc(S(=O)(=O)NNC(=O)c2cccnc2)cc1,-5.75% (inactive)
4,C/C(=N\N=C\N(C)S(=O)(=O)c1ccc(C)cc1)c1ccccc1,1.55% (inactive)
5,CC(O)C(C)C(N)C(=O)O (stereo not given),-0.3% (inactive)
6,CCOC(=O)C1CCCc2sc(N)c(C#N)c21 (stereo not given),3.15% (inactive)
7,CC12CCC(CC1)C2(C)C,4.75% (inactive)
8,CN(C)C(=S)SCC(=O)c1ccccc1,-9.7% (inactive)
9,CSc1cc(Cl)c(C)cc1S(=O)(=O)NC(=O)NNc1cccc(C(F)(F)F)n1,-4.9% (inactive)
10,O=C(OC1CCCC1OC(=O)c1ccccc1)c1ccccc1 (stereo not given),12.2% (inactive)
11,CNC(=O)c1cccc([N+](=O)[O-])c1,7.25% (inactive)
12,S=C1CNC(=S)CN1,10.8% (inactive)
13,[O-]/[N+](=C\c1cccc(O)c1)c1ccccc1,-5.5% (inactive)
14,CCCc1cc(=O)oc2c3c(c4c(c12)OC(C)(C)C=C4)O[C@H](C)[C@@H](C)C3O (stereo not given in full),11.3% (inactive)
15,O=[N+]([O-])c1ccc(N/N=C2/CC(c3ccccc3)C(c3ccccc3)=C2Cl)c([N+](=O)[O-])c1 (stereo not given),-1.75% (inactive)
16,COc1nc(NC2OC(COC(C)=O)C(OC(C)=O)C(OC(C)=O)C2OC(C)=O)c(-c2csc(N)n2)c(=O)n1C (stereo not given),-11.3% (inactive)
17,O=c1[nH]cnc2nn(C3OC(CO)C(O)C3O)nc12 (stereo not given),-7.2% (inactive)
18,Cn1c(=O)c2c(ncn2CCSCC2=NS(=O)(=O)c3cc(S(N)(=O)=O)c(C(F)(F)F)cc3N2)n(C)c1=O,14.1% (inactive)
19,CC(C)CNC(=O)c1ccccc1,0.5% (inactive)
20,CCOc1c(N=Nc2ccc([N+](=O)[O-])cc2)c(C)nn1C(N)=S,13.1% (inactive)

row,Structure (SMILES),growth inhibition
1,Clc1ccc(-c2nnc(-c3ccc4ccccc4c3)o2)cc1Cl,-14.9% (inactive)
2,O=C(O)C1C2CCC3C(C(=O)O)C3C21 (stereo not given),11.7% (inactive)
3,c1ccc(C2CCN3c4ccc5ccccc5c4NCC23)cc1 (stereo not given),88.8% (active)
4,CCOC(=O)/C=C(/C)N(CC)CC,-5.05% (inactive)
5,CCCCCCCCCCCCOC1C(COCCN2CCCCC2)OC2OC(C)(C)OC21 (stereo not given),88% (active)
6,CC1NC(=O)CC(c2ccccc2)N(N=O)C1c1ccccc1 (stereo not given),-9.05% (inactive)
7,CCCCCC(=O)NC1CCCCC1,-30.6% (inactive)
8,O=C(Cl)c1cccc2c([N+](=O)[O-])cccc12,-1.4% (inactive)
9,Nc1cccc(CCc2nc(N)nc(N)c2-c2ccc(Cl)cc2)c1,8.85% (inactive)
10,CCCCCC(=O)OCC(Br)CBr (stereo not given),40.5% (inactive)
11,O=c1[nH]ncc2ccc([N+](=O)[O-])cc12,-2.3% (inactive)
12,CCC1(CC)C(=O)C(CC)(CC)C1=O,39.1% (inactive)
13,O=C(Nc1nnc(C(F)(F)F)s1)c1c(F)cccc1F,37% (inactive)
14,NC12CCC(CC1)C2,-10.4% (inactive)
15,N#Cc1c(N)[nH]c(=S)c(C#N)c1-c1ccccc1,31.4% (inactive)
16,CC(=O)c1cccc(NC(=O)OCC2CC3C=CC2C3)c1 (stereo not given),52.8% (inactive)
17,C=CCNC(=S)Nc1ccccc1,-18.9% (inactive)
18,Clc1ccc(-c2cc(-c3cc(-c4ccc(Cl)cc4Cl)n[nH]3)[nH]n2)c(Cl)c1,9.9% (inactive)
19,COC(=O)[C@H](C)N(C)C(=O)C(CC(N)=O)N(C)C(=O)[C@H](Cc1ccccc1)N(C)C(=O)[C@@H]1CCCN1C(=O)[C@H](C(C)C)N(C)C(=O)C(C(C)C)N(C)C(=O)[C@@H](NC(=O)OC(C)(C)C)C(C)C (stereo not given in full) (Boc-V[ξNMeV][NMeV]P[NMeF][ξNMeN][NMeA]-OMe),8.65% (inactive)
20,Cc1cc(C2(O)CCCc3ccccc32)[n+]([O-])cc1C (stereo not given),0.75% (inactive)
